From PubChem BioAssay
ROMK primary: modulates human ROMK potassium channel activity; P48048; Tet-inducible ROMK, thallium flux fluorescence; actives lie on both sides; B-score at 10 µM; 130,000 tested, 2% active; AID 1918;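 active means signal ratio slope over the read window, or its plate-corrected B-score, at least 3 SD from the plate mean, either direction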;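 further: B-score of the F/F0 ratio slope over 7 to 12 s after thallium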
Target sequence (P48048 whole entry, looked up): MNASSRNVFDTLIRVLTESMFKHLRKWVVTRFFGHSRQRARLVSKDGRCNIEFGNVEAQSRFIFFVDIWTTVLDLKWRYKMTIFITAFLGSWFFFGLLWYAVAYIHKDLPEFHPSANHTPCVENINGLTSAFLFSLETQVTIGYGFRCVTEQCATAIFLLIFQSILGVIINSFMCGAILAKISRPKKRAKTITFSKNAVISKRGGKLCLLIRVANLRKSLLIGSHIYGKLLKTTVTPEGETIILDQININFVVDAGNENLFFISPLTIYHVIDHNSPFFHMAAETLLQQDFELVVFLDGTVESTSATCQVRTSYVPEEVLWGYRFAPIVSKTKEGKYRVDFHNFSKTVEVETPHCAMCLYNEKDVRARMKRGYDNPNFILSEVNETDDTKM
p97 inhibitor: blocks human p97 ATPase activity; P55072; recombinant p97 ATPase, Kinase-Glo ATP luminescence, 3 h; inhibition, % at 8 µM; 220,000 tested, 0.42% active; in the data active means inhibition above about 15%
PTEN del growth: growth suppressors of cells with PTEN tumor suppressor deletion; AID 827; HCT116 PTEN-null viability, CellTiter-Glo, 60 h; hits give low values; 140,000 tested, 1.2% active; viability, % at 10 µM;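 active means viability at or below a set limit, 4 SD under the median of all tested compounds, cut at about 3.7% in these data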;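 further: PTEN knockout HCT116 line with beta catenin targeted HCT116 as companion control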
Insulin prom inh: TRM-6 insulin promoter activity inhibition; AID 1273; inhibition, % at 2 µM; 130,000 tested, 0.9% active; TRM-6 cells (human fetal islet line), insulin promoter-eGFP reporter, imaging; reporter expression induced with tamoxifen;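 active means inhibition above the mean plus 3 SD, with well images judged a real hit on visual review, cut at about 60% in these data, passing the limit was not always enough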
HCT116 bCat-KO: beta-catenin-lacking colon tumor cell growth suppression; HCT116 beta-catenin knockout viability, CellTiter-Glo, 60 h; hits give low values; viability, % at 10 µM; 140,000 tested, 1.5% active; AID 818;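 active means viability at or under a set limit, the compound median less 4 SD, cut at about 6% in these data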
L major viab: Leishmania major promastigote growth inhibition. Leishmania major promastigotes, resazurin fluorescence viability. inhibition, % at 10 µM. AID 1063. 200,000 tested, 9% active; in the data active means inhibition above about 50%;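 further: promastigotes grown with compound for 44 hours at 28 °C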
Large screens that a line does not name were inactive. Compounds with a hit are over-represented: about 10% of the library has one in this group of screens.

Nc1cc(=O)nc(SCC(=O)Nc2ccccc2Cl)n1-c1ccccc1	none (no result: PTEN del growth, HCT116 bCat-KO)
COc1ccc(Cn2nnc3c(=O)[nH]c(C(=O)NCCc4ccc(F)cc4)nc32)cc1OC	Insulin prom inh 90 (no result: ROMK primary)
CCOc1ccc2nc(NC(=O)C3CCN(c4cnccn4)CC3)sc2c1	L major viab 70 (no result: ROMK primary, Insulin prom inh)
O=C(Nc1ccc([N+](=O)[O-])cc1)c1cn(-c2ccccc2)nc1-c1cc2ccccc2o1	L major viab 55.5
Cc1c(Br)c([N+](=O)[O-])nn1C(C)C(=O)NCc1ccco1 (stereo unspecified)	none (no result: ROMK primary, Insulin prom inh)
CN1CCC(N2CCN(c3cccc(C(F)(F)F)c3)CC2)CC1	L major viab 100
CC(C)C(NC(=O)C12CC3CC(CC(C3)C1)C2)C(=O)N/N=C/C1=C(N2CCOCC2)C(=C\c2cccc([N+](=O)[O-])c2)/CC1 (stereo unspecified)	L major viab 97
O=C(c1c[nH]c2ccccc12)C(F)(F)F	none (no result: ROMK primary, PTEN del growth, Insulin prom inh, HCT116 bCat-KO, L major viab)
N=c1n(CC(=O)c2ccc([N+](=O)[O-])cc2)c2ccccc2n1Cc1ccccc1	PTEN del growth 1.8, HCT116 bCat-KO 1.7, L major viab 99 (no result: ROMK primary, Insulin prom inh)
CC(C)c1ccc(/C=C/c2ccc(=O)n(C)n2)cc1	none (no result: PTEN del growth, Insulin prom inh, HCT116 bCat-KO)
CCOC(=O)COc1ccc2ccccc2c1/C=C/[N+](=O)[O-]	PTEN del growth 2.6, HCT116 bCat-KO 3.3, L major viab 90
Cc1cc(Cl)c(OCCOCCN2CCCCC2)c(Br)c1	L major viab 97
CSc1nc(-c2ccc(C)cc2)nc(C(Cl)Cl)n1	PTEN del growth 1.1, HCT116 bCat-KO 1.1 (no result: ROMK primary)
CN(C(=O)COc1cc(=O)n(C)c2ccccc12)c1cccc(Cl)c1	none (no result: ROMK primary, Insulin prom inh)
O=C(NC(NC(=S)Nc1ccc(Cl)cc1Cl)C(Cl)(Cl)Cl)c1cccc([N+](=O)[O-])c1 (stereo unspecified)	PTEN del growth 3.3, HCT116 bCat-KO 4.1, L major viab 100 (no result: ROMK primary)
O=C(Cn1c(=O)oc2cc(S(=O)(=O)N3CCc4ccccc43)ccc21)N1CCCCC1	L major viab 98 (no result: ROMK primary, Insulin prom inh)
CCc1ccccc1NC(=S)N(CCN(C)C)C(C)c1cccnc1 (stereo unspecified)	none (no result: PTEN del growth, Insulin prom inh, HCT116 bCat-KO)
CC(=O)n1cc(N(C(=O)CCl)c2ccc([N+](=O)[O-])cc2)c2ccccc21	none (no result: ROMK primary, PTEN del growth, Insulin prom inh, HCT116 bCat-KO, L major viab)
COc1ccc(C(=O)C2CCCN(C(=O)c3cc(C)nc(C)n3)C2)cc1OC (stereo unspecified)	none (no result: PTEN del growth, HCT116 bCat-KO)
O=C(O)/C=C/C(=O)Nc1ccc(OC(F)F)cc1	none (no result: PTEN del growth, Insulin prom inh, HCT116 bCat-KO)
CN1CCN(CC2(O)CCN(S(=O)(=O)c3ccc(Cl)cc3)CC2)CC1	L major viab 99.9 (no result: PTEN del growth, HCT116 bCat-KO)
O=C(NCCCN1CCOCC1)/C(=C/c1cccnc1)NC(=O)c1ccccc1	none (no result: PTEN del growth, HCT116 bCat-KO)
O=C(COC(=O)CNC(=O)c1ccc(Cl)cc1)Nc1cccc(S(=O)(=O)N2CCCC2)c1	none (no result: ROMK primary, PTEN del growth, Insulin prom inh, HCT116 bCat-KO, L major viab)
CCCc1ccc(-c2cc(C(=O)NCCc3ccc(S(N)(=O)=O)cc3)c3ccccc3n2)cc1	none (no result: Insulin prom inh)
CC(=O)Nc1ccc(S(=O)(=O)N2CCC(NC(C)=O)(c3cccc(F)c3)CC2)cc1	none (no result: ROMK primary)
Cc1ccc(CNC(=O)/C=C/c2ccc(S(=O)(=O)NCc3ccco3)cc2)cc1	L major viab 78
CCOC(=O)COc1ccc2nsnc2c1	none (no result: ROMK primary, Insulin prom inh)
CC(C)(C)c1ccc(C(=O)Nc2cccc([N+](=O)[O-])c2)cc1	Insulin prom inh 72
CCC1Oc2ccc(C)cc2N(CC(=O)N(Cc2cccnc2)Cc2cccc(F)c2)C1=O (stereo unspecified)	L major viab 92.5 (no result: ROMK primary)
CCC(Sc1nc2cc3c(cc2c(=O)n1Cc1ccco1)OCO3)C(=O)Nc1cccc(OC)c1 (stereo unspecified)	PTEN del growth 1.7, HCT116 bCat-KO 1.7, L major viab 96 (no result: ROMK primary)
COc1cccc(-c2c(C#N)c(N)nc3c2c(=O)nc2sccn23)c1	none (no result: PTEN del growth, Insulin prom inh, HCT116 bCat-KO)
S=C(NCCCn1ccnc1)NC1CCCCC1	none
Cc1ccc(-c2cc3c(n2-c2ccc(C(=O)O)cc2)CCCC3=O)cc1	none
O=C(CC1SC2=NCCN2C1=O)Nc1ccc(Cl)cc1 (stereo unspecified)	Insulin prom inh 77 (no result: ROMK primary)
CN(Cc1ccccc1)Cc1nc2c(c(=O)n(C)c(=O)n2C)n1Cc1ccc(F)cc1	none (no result: Insulin prom inh)
CCC(C#CCN1CCOCC1)(CC)OCCC#N	none
CC(=O)c1ccc(NC(=O)c2cnsn2)cc1	none (no result: PTEN del growth, Insulin prom inh, HCT116 bCat-KO)
OC(CC#CCN1CCCC1)(c1ccccc1)c1ccccc1	none (no result: PTEN del growth, Insulin prom inh, HCT116 bCat-KO, L major viab)
Cc1cccc(NC(=O)c2c(-c3ccccc3)noc2C)n1	none (no result: PTEN del growth, HCT116 bCat-KO)
S=C(NCCc1ccccc1)N1CCc2ccccc2C1	L major viab 77.8 (no result: PTEN del growth, HCT116 bCat-KO)
CN1CCCC(CC2Oc3ccccc3Sc3ccccc32)C1 (stereo unspecified)	L major viab 100
COc1ccc(/C=N/Nc2cc(N(C)C)nc(N(C)C)n2)cc1	L major viab 98
COc1cc(/C=C/C(=O)Nc2ccc(C(C)=O)cc2)cc(OC)c1OC	L major viab 69
Cc1c(Cl)c(C(F)(F)F)nn1CC(=O)NN	none (no result: PTEN del growth, HCT116 bCat-KO)
CN1CCN(CCCNC(=O)c2ccc(/C=C3\Sc4ccccc4N(Cc4ccccc4F)C3=O)cc2)CC1	L major viab 100 (no result: PTEN del growth, HCT116 bCat-KO)
